Screen size: about 52,000 compounds; about 4,300 (8.3%) were called active. The entries come from a sample that favours actives as a whole. Unmarked numbers belong to inactive results. Cut-off read from the data, not from the text of the source: active = survival mostly below about 52% (no sharp cut-off); inactive = mostly above about 56%.

This test relates to DeltatarO mutant. Briefly: growth inhibition of S. aureus wild type versus tarO mutant, primary screen, teichoic acid synthesis inhibitors, RN4220, OD600 (AID 463173). As to conditions: OD600, 18 h, stronger effect = lower value, screened at 18.75 µg/mL (by protocol).
For the molecule `COc1cc(Cl)c(S(=O)(=O)NCCc2c(C)[nH]c3c(C)cccc23)cc1Cl`, the survival was 57%.

As for `CC(CNC(=O)CCCn1c(=O)c2cccn2c2cccnc21)c1ccccc1` (stereo not drawn), the survival is 95%.

As to `CC(C)(C)n1cnc2cc(N=Cc3ccccc3O)ccc21`, the survival was 81%.

In the case of `Cc1ccc(-c2noc(CCCC(=O)NCc3ccco3)n2)cc1`, the survival was 53%.

In the case of `COc1cccc(NC(=O)CN(CCc2ccccc2)S(=O)(=O)c2ccc(Cl)cc2)c1`, the survival was 52%.

As to `CC(C)(C)OC(=O)N1CCC(c2c(C(=O)NCc3ccccc3)cnn2-c2ccc(F)cc2)CC1`, the survival is 128%.

With `CC1CCCN(Cc2c(O)ccc3c(=O)c(-c4ccc(Cl)cc4)c(C(F)(F)F)oc23)C1` (stereo not drawn), the survival is 46% (active).

As to `CCN(c1ccccc1)c1nnc(NC(=O)Nc2ccc(C)cc2)s1`, the survival was 89%.

For the molecule `CN1CCN(C(=O)C(=O)Nc2c3c(nn2-c2cccc(Cl)c2)CSC3)CC1`, the survival was 76%.

As for `CN(C)CCNC(=O)C(=O)NCC(c1cccnc1)N1CCN(c2ccc(F)cc2)CC1` (stereo not drawn), the survival was 69%.

With `CCN(CC)S(=O)(=O)c1ccc2c(c1)c(=O)c(C(=O)N1CCN(c3cccc(C)c3)C(C)C1)cn2C` (stereo not drawn), the survival is 78%.

On to `C=CCNc1nc(-c2ccccc2)cs1`, for which the survival is 97%.

Take `Cc1cccc(NS(=O)(=O)c2ccc3c(c2)CCCN3C(=O)C2CCC2)c1C`: the survival is 107%.

With `COC(=O)C(C)Oc1ccc(N2C(=O)c3ccccc3C2=O)cc1` (stereo not drawn), the survival is 75%.

As for `Cc1nc2cc(C(F)(F)F)ccc2n1C1CCN(CC(=O)N2CCCC2)CC1`, the survival was 109%.

Take `COC(=O)c1ccc(NC(=O)C2(S(=O)(=O)c3ccc(C)cc3)CC2)cc1`: the survival is 134%.

For `O=C(CSc1nc2c([nH]c3ccccc32)c(=O)n1-c1ccc(F)cc1)NC1CCCCC1`, the survival is 83%.

In the case of `O=C(CSc1nc2c([nH]c3ccccc32)c(=O)n1-c1ccccc1)c1ccc(Cl)cc1`, the survival is 92%.

With `Cc1ccc(CSc2ccc(-c3cccs3)nn2)cc1`, the survival was 89%.

As for `Cn1c(=O)c2c(-c3ccccc3)n3c(c2n(C)c1=O)C(c1ccc([N+](=O)[O-])cc1)Nc1ccccc1-3` (stereo not drawn), the survival is 34% (active).

For `Cc1ccc(OCCn2cc(C(=O)c3cccs3)c3ccccc32)cc1`, the survival is 69%.

Take `O=C(c1ccc2c(c1)N(Cc1ccc(F)cc1)C(=O)c1ccccc1S2(=O)=O)N1CCN(Cc2ccccc2)CC1`: the survival is 72%.

Regarding `Cc1ccnc(NC(c2ccccc2F)c2ccc3cccnc3c2O)c1` (stereo not drawn), the survival was -1% (active).

As for `CC(=O)c1ccc(NC(=O)CN(C)S(=O)(=O)c2cc3c(cc2Cl)NC(=O)CO3)cc1`, the survival was 72%.

Take `CCOc1ccc(Cn2nnc(C(=O)Nc3ccc(Cl)cc3)c2N)cc1`: the survival is 88%.

As to `CCC(C(=O)Nc1cc(C)ccc1C)n1c(=O)c(C(F)(F)F)nc2ccccc21` (stereo not drawn), the survival was 102%.

In the case of `CCOC(=O)c1ccccc1NC(=O)c1cn(CC(C)C)c(=O)c2cc(OC)c(OC)cc12`, the survival was 53%.

For `CC1CCN(CCCNC(=O)c2cc(Sc3ccc(F)cc3)nc3ccccc23)CC1`, the survival is 68%.

Regarding `CCn1c(=O)c2cc(C(=O)NCCCN(C)Cc3ccccc3)sc2c2ccccc21`, the survival was 106%.

`Cc1ccc(S(=O)(=O)NCCSc2nnnn2-c2ccc(Cl)c(C(=O)O)c2)cc1`: the survival was 138%.

In the case of `CCc1nc2c(cnn2-c2ccc(C)cc2)c(=O)n1-c1ccc(C)cc1`, the survival was 47%.

Take `COc1ccc(OCc2ccc(-c3nc(C#N)c(N4CCN(c5ccccc5)CC4)o3)o2)cc1`: the survival was 77%.

Take `CCc1ccccc1N(CC(=O)N1CCc2ccccc2C1)S(C)(=O)=O`: the survival was 96%.

Take `CCOc1ccc(C2c3[nH]c4ccccc4c3CCN2C(=O)CCc2ccccc2)cc1` (stereo not drawn): the survival is 116%.

As for `COc1ccc2nc(-c3ccc(N)cc3)[nH]c2c1`, the survival is 58%.

For `Cc1cccc(N2CCN(c3ncnc4c3nc3n4CCCCC3)CC2)c1C`, the survival is 95%.

As to `C=CCn1c(Br)nc2c1c(=O)n(C)c(=O)n2C`, the survival was 73%.

Regarding `COc1ccccc1CNc1nc(-c2ccco2)nn1S(C)(=O)=O`, the survival is 70%.

In the case of `CC(=O)c1ccc(N2CCN(c3nc4ccccc4c4nc(-c5cccc(C)c5)nn34)CC2)cc1`, the survival is 41% (active).

For the molecule `COc1ccc(C)c2sc(NC(=O)c3ccc(S(=O)(=O)N4CCCC4)cc3)nc12`, the survival is 101%.

With `Cc1csc2nc(CCNS(=O)(=O)c3ccccc3)cn12`, the survival is 79%.

`Cc1cc(C)c(/C=C/c2onc(C)c2S(=O)(=O)N2CCC(C(=O)NCCc3ccccc3)CC2)c(C)c1`: the survival was 94%.

Turning to `COc1ccc(OC)c(NC(=O)C2CCN(S(=O)(=O)c3ccc4c(c3)CC(C)N4C(C)=O)CC2)c1` (stereo not drawn), the survival is 75%.

Turning to `O=C(c1ccc(F)cc1)N1CCC(c2nc3ccccc3o2)CC1`, the survival was 83%.

Turning to `Cc1ccc(CNS(=O)(=O)c2ccc3c(c2)CCN3S(C)(=O)=O)cc1`, the survival was 94%.

For the molecule `Cc1cc(N2CCN(c3cccc(C(F)(F)F)c3)CC2)n2nc(-c3ccccc3)nc2n1`, the survival is 41% (active).

Consider `O=C(O)CCCC(=O)N1CCc2cc(S(=O)(=O)NCc3ccccc3)ccc21`, for which the survival was 111%.

As to `CC1=C(C(=O)NCc2cccc(Br)c2)C2(CCCCC2)OC1=O`, the survival was 83%.

With `COc1cccc(OCCn2c(-c3ccc(Cl)cc3)nc3ccccc3c2=O)c1`, the survival is 51%.

As to `Fc1ccc(CNc2cc(-c3ccccc3)nc3nncn23)cc1`, the survival was 17% (active).

As for `Cc1ccc2c(c1C)NC(=O)CC2c1ccc(Cl)cc1Cl` (stereo not drawn), the survival is 4% (active).

For `CCc1nn(CC(=O)NCc2ccccc2Cl)c(=O)c2cc3ccccc3n12`, the survival was 62%.

Regarding `Cc1cccc(CSc2ncccc2C(=O)O)c1`, the survival was 47% (active).

With `CCCCNC(=O)c1ccc2c(c1)NC(=O)C(CS(=O)(=O)Cc1ccc(F)cc1Cl)N2` (stereo not drawn), the survival was 74%.

Take `CCOC(=O)c1ccc(NC(=O)CSc2nc(C)c(Cc3ccccc3)c(=O)[nH]2)cc1`: the survival was 45% (active).

For `CCCCc1c(C)nc2c(-c3ccc(Cl)cc3)c(C)[nH]n2c1=O`, the survival is -2% (active).

On to `Cc1ccc(NC(=O)N2CCN(c3cc(-c4noc(C)n4)ccc3C)CC2)c(F)c1`, for which the survival is -5% (active).

As for `CCOC(=O)c1c(S(=O)(=O)N2CCCC(C(=O)Nc3ccc(OCC)cc3)C2)c(C)n(C)c1C` (stereo not drawn), the survival was 99%.

(Values after PubChem BioAssay AID463173 (ICCB-Longwood Screening Facility, Harvard Medical School, 2010).)
